# Assay results taken from the supplement of paper PMC9177965.
# Test system: HT29 sg-Ctrl (RNF43 wildtype)
# Assay: cell viability activity relative to DMSO (negative = inhibition); higher = more viable cells (less growth inhibition)
# Settings: 5 µM; 96 h
# Protocol: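 Broad Repurposing Library primary screen at a single dose of 5 uM. HT29 sg-Ctrl and HT29 RNF43 G659fs CRISPR-edited isogenic cells were seeded at 2500 cells/well in 384-well plates in duplicate and treated for 96 h. Viability was read by CellTiter-Glo and reported as % activity relative to DMSO, with MG132 as the positive control (negative = growth inhibition).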
smiles,measurement,value
O=C(c1c(F)ccc(NS(=O)(=O)N2CC[C@@H](F)C2)c1F)c1c[nH]c2ncc(-c3cnc(C4CC4)nc3)cc12,cell viability activity,-69%
COCCOC(=O)C1=C(C)NC(C)=C(C(=O)OC/C=C/c2ccccc2)C1c1cccc([N+](=O)[O-])c1 (centres undefined),cell viability activity,-50.7%
CC[C@@]1(O)C(=O)OCc2c1cc1n(c2=O)Cc2cc3c([N+](=O)[O-])cccc3nc2-1,cell viability activity,-95.5%
Nc1ncccc1-c1nc2ccc(-c3ccccc3)nc2n1-c1ccc(C2(N)CCC2)cc1,cell viability activity,-49.1%
COc1cc2c(Nc3ccc(Cl)c(Cl)c3F)ncnc2cc1OC[C@@H]1C[C@@H]2CN(C)C[C@@H]2C1,cell viability activity,-90.3%
CC(C)=CCC/C(C)=C/CC/C(C)=C/CSc1ccccc1C(N)=O,cell viability activity,-6.13%
COc1ccccc1S(=O)(=O)Nc1ccc2c(c1)CN(C)C(=O)N2,cell viability activity,-63.5%
C=CC(=O)Nc1cccc(Sc2nc(Nc3ccc(N4CCN(C)CC4)cc3)ncc2Cl)c1,cell viability activity,-42.7%
O=C(Nc1c[nH]nc1-c1nc2ccc(CN3CCOCC3)cc2[nH]1)NC1CC1,cell viability activity,-71.2%
COC(=O)C1=C(C)NC(C)=C(C(=O)OCCCN2CCC(c3ccccc3)(c3ccccc3)CC2)[C@@H]1c1cccc([N+](=O)[O-])c1,cell viability activity,-91.4%
Cn1cc(CNCC2CCN(c3ncc(C(=O)NO)cn3)CC2)c2ccccc21,cell viability activity,-92.8%
c1ccc2c(-c3cnn4cc(-c5ccc(N6CCNCC6)cc5)cnc34)ccnc2c1,cell viability activity,-95.7%
Cc1ccc2c(Br)cc(Br)c(OC(=O)c3ccccc3)c2n1,cell viability activity,-34.5%
Cc1cccc(C)c1NC(=O)CN1CCN(CCCC(c2ccc(F)cc2)c2ccc(F)cc2)CC1,cell viability activity,-46%
